Compound activity from PubChem.
Compounds with a hit are over-represented: about 1.3% of the library has one in this group of screens.
Phagocytosis inh: inhibitors of macrophage phagocytosis, primary screen, imaging, J774A.1 cells, IgG beads; J774A.1 macrophage IgG-bead phagocytosis; AID 1029, 2008; actives 0.07% (n = 110,000); inhibition, % at 5 µM;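 active = inhibition above the mean of the plate negative controls plus 5 SD, cut at about 13% in these data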;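 also: phagocytic index as fraction of beads internalized from green versus red external bead signal; plate controls were DMSO negative control for no effect and cytochalasin-D positive control for full effect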
S1P2 agonist: S1P2 receptor agonists, primary screen, cell-based; Sphingosine 1-phosphate receptor 2 (Homo sapiens), O95136; S1P2-expressing cell line, agonist reporter read-out; activation, % at 4.5 µM; actives 0.46% (n = 97,000); AID 729, 2007; in the data active = activation above about 16%;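 also: 0% = vehicle low control and 100% = maximal reference agonist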
GALR2 ag: GALR2 receptor agonists, primary screen, cell-based | activation, % (no concentration beside the values) | actives 0.48% (n = 140,000) | Galanin receptor type 2 (Homo sapiens), O43603 | GALR2-expressing cells, agonist activation read-out | AID 803, 2007; in the data active = activation above about 5%, passing the limit was not always enough;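 also: 0% = vehicle buffer wells and 100% = reference agonist at full effect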
Target sequence (O43603 whole entry, looked up): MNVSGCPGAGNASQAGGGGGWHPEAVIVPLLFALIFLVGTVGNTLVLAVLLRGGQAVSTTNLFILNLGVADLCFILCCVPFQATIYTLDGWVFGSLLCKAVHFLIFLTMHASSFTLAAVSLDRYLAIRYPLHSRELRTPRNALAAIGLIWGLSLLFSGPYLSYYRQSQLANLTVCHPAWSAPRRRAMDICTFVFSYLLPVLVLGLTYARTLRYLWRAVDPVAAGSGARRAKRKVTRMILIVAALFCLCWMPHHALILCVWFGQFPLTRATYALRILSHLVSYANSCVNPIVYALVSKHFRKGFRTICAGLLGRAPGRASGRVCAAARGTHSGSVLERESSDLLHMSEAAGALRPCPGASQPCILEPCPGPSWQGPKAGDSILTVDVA
GALR2 antag: GALR2 antagonists in receptor-expressing cells, primary screen; actives 0.39% (n = 140,000); inhibition, % at 4 µM; antagonist mode; AID 828, 2007; Galanin receptor type 2 (Homo sapiens), O43603; in the data active = inhibition above about 27%;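 also: cells stimulated with galanin 1-16 at roughly its EC80; 0% = agonist challenge control and 100% = basal control without agonist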
S1P2 blocker: human S1P2 receptor antagonists, primary screen, cell-based; Sphingosine 1-phosphate receptor 2 (Homo sapiens), O95136; cell-based S1P2 antagonist assay, inhibition at 5 uM; inhibition, % at 5 µM; actives 0.21% (n = 97,000); AID 736, 2007; in the data active = inhibition above about 45%;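 also: CRE beta-lactamase reporter cells expressing human S1P2 stimulated with S1P; 0% = agonist at EC80 alone and 100% = agonist plus reference antagonist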
GALR2 agon conf: GALR2 agonists, retest of hits, confirmation, cell-based; activation, % at 5.6 µM; AID 864, 2007; actives 10% (n = 460); GALR2-expressing cells, agonist activation; shares compounds with GALR2 ag; in the data active = activation above about 8.4%;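 also: 0% = buffer-only vehicle wells and 100% = full reference agonist response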
BLA act counter: activators of NFAT-driven beta-lactamase reporter, confirmation, counter-screen for GALR2 agonist project, CHO NFAT-bla cells, FRET readout | shares compounds with GALR2 ag | beta-lactamase FRET activation | activation, % at 5.6 µM | actives 10% (n = 460) | AID 865, 2007;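 active = activation above the screen-wide mean activation plus 3 SD, cut at about 8% in these data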;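 also: 0% = DMSO with PBS wells and 100% = thapsigargin positive control wells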
* hit, by the source's call; nt = no result shown.

SMILES	Phagocytosis inh	S1P2 agonist	GALR2 ag	GALR2 antag	S1P2 blocker	GALR2 agon conf	BLA act counter
Cc1ccc(Sc2ccc(N)cc2C#N)cc1	nt	-2	-1	7	-3	nt	nt
Cc1nc(SCC(=O)N(C)Cc2ccco2)c2c(C)c(C)sc2n1	0	3	11	-1	-23	0	0
C(=C\c1ccco1)/C1=NN(c2ccccc2)C(c2ccco2)C1 (configuration not stated)	-5	nt	72*	17	nt	27*	39*
CC(Cc1ccccc1)C(=O)N[C@@H](CO)Cc1ccccc1 (some centres not stated)	nt	nt	23*	-5	nt	-1	-1
O=C(O)c1c[nH]ccc1=O	-2	-7	12*	5	24	-1	-3
COC(=O)c1cc2ccsc2n1CC(=O)Nc1cc(C)cc(C)c1	nt	-2	10	0	-5	2	-2
Cn1nccc1C(=O)Nn1cnnc1	-1	-6	20*	-6	7	0	0
COC(=O)c1cn(NC(=O)c2cccc(F)c2)c(=O)c2ccccc12	1	-3	18*	2	2	-1	-1
Cn1nnnc1SCC(=O)NCCCc1ccccc1	0	-9	12*	-4	24	0	-2
Cc1ccc(NC(=S)Nc2ccc(C(C)C)cc2)cc1S(=O)(=O)N1CCCCCC1	-1	nt	-2	1	nt	nt	nt
CN1CCN(C(=S)NC(=O)/C=C/c2cccc3ccccc23)CC1	-1	-1	22*	11	-6	0	-4
Fc1c(F)c(C(F)(F)F)c(F)c(F)c1N/N=C\c1cccs1	-1	0	31*	1	5	7	6
COc1cc(NC(=O)Cc2nn(C)c(=O)c3ccccc23)cc(OC)c1	-2	-5	-1	18	19	nt	nt
CCCCC(=O)Nc1cccc(NC(=O)c2ccc(Br)o2)c1	10	-2	9	6	11	-1	-2
COc1ccccc1-c1nn2c(-c3ccccc3Cl)nnc2s1	-1	nt	nt	nt	nt	nt	nt
COc1cc(NC(=S)N2CCN(C(=O)C3CCCO3)CC2)c(OC)cc1Cl (configuration not stated)	-4	nt	0	1	nt	nt	nt
Nc1c(C(=O)NCC2CCCO2)sc(=S)n1-c1ccccc1 (configuration not stated)	-1	-2	10	8	-8	-1	-2
CCN(CC)c1ccc2c(c1)oc(=O)c1c(Cl)cc(=O)oc12	2	14	20*	-2	19	6	12*
Cn1c(=O)[nH]c(=O)c2c1nc(N1CCNCC1)n2Cc1cccc2ccccc12	2	-4	15*	5	-6	0	-1
Cc1ccc(S(=O)(=O)N2CCC(=O)N(CCOCc3ccc(F)cc3)CC2)cc1	nt	nt	-3	-5	nt	nt	nt
Cc1cc(/C=N/NC(=O)Cn2c3ccccc3c(=O)c3ccccc32)c(C)n1-c1ccccc1	nt	4	10	-18	-9	1	0
O=C(c1ccccc1F)N(NC(=O)C(O)(c1ccccc1)c1ccccc1)c1ccccc1	-5	nt	-1	8	nt	nt	nt
Cc1nn2c(-c3cccc(NC(=O)CSc4nc5ccccc5o4)c3)nnc2c2ccccc12	0	2	-1	1	-3	nt	nt
COc1ccc(C(=O)C(CN2CCOCC2)c2ccccc2)cc1 (configuration not stated)	-1	-2	-1	20	0	nt	nt
COC(=O)C1=C(SC)N(c2ccccc2)C(c2ccccc2)CC1=O (configuration not stated)	2	nt	-1	15	nt	nt	nt
SMILES	Phagocytosis inh	S1P2 agonist	GALR2 ag	GALR2 antag	S1P2 blocker	GALR2 agon conf	BLA act counter
CC(=O)c1nn(-c2ccc(Br)cc2)cc1C(=O)c1ccccc1	1	nt	8.6*	10	nt	4	0
COc1ccc(-c2cc(-c3ccccc3)c(C#N)c(S(C)=O)n2)cc1 (configuration not stated)	-1	10	27*	9	7	7	17*
CC(=O)c1cccc(NC(=O)NCc2cccnc2)c1	-1	-4	-1	-3	5	nt	nt
COc1ccccc1C(=O)N1CCN(c2cccc(Cl)c2)CC1	nt	-4	-1	6	3	nt	nt
Cc1ccc(NC(=O)Cn2c(/C=C/c3ccccc3)nc3ccccc32)cc1C	0	-5	8	3	-5	6	7
COC(=O)c1ccc2c(c1)C(C)(C)C(/C=C/c1ccccc1O)=[N+]2C	nt	5	13*	17	32	-2	-7
COC(=O)COC(=O)c1ccc(-n2nnnc2SC)cc1	1	-3	-2	5	25	nt	nt
Cc1ccc(-c2nnc3n2N=C(c2ccccc2)CS3)cc1	0	nt	0	13	nt	nt	nt
Cc1nnc(SCC(=O)c2cc(C)n(-c3ccc4c(c3)OCO4)c2C)s1	0	-5	10	-8	-5	-1	-2
COc1ccc2ccccc2c1/C=N/NC(=O)c1sc(N)c(C#N)c1C	-6	nt	12*	-4	nt	8	7
Cc1ccc2nc3c(cc(C(=O)NCC4CCCO4)c(=N)n3CCCOC(C)C)c(=O)n2c1 (configuration not stated)	-1	5	10	-12	-5	1	3
COC(=O)CCC(=O)Nc1nnc(C(F)(F)F)s1	nt	-3	144*	-4	-6	-1	-1
CCn1ncc(Cl)c1C(=O)Nc1cc([N+](=O)[O-])ccc1OC	0	nt	-1	5	nt	nt	nt
CCOC(=O)C1=C(C)N=C2SC(C(=O)OC)=CC(=O)N2C1c1ccc(F)cc1 (configuration not stated)	nt	-9	9	7	8	-1	-1
Cc1ccc(NC(=O)/C(=C/c2ccco2)c2ccccc2)c(C)c1	0	-5	91*	-5	-1	-1	-2
Cc1ccc2nc(-c3ccc(SCC(=O)Nc4nc(C)cs4)nc3)[nH]c2c1	-1	nt	0	10	nt	nt	nt
COCCNC(=O)CCc1c(C)nc2c(-c3ccc(F)cc3)c(C)nn2c1C	-1	-3	42*	-11	4	0	-1
Cc1nc2c(-c3ccc(F)cc3)c(C)nn2c(C)c1CCC(=O)NCCN1CCOCC1	0	-5	-1	1	-11	nt	nt
COC(=O)c1cc2c(ccn2-c2ccc(F)cc2)n1CC(C)C	nt	-4	8.8*	-26	5	3	6
CCN(CC)S(=O)(=O)c1ccc(-c2nnc(SCC(C)=O)o2)cc1	0	-6	10	-8	-14	-1	-1
CCn1c(N)c(C(=O)NCC2CCCO2)sc1=S (configuration not stated)	0	-3	-3	10	1	nt	nt
